38 compounds from PubChem BioAssay (Tox21) can be followed below.

Structures are written as SMILES. Inconclusive results are not listed. A number with no mark means an inactive call. Activity calls are given as the source filed them. Unless noted, calls come from the whole dose curve; as a rule, active = well fitted cell-killing curve with a large enough effect in the repeat runs (not every such curve was filed as active); inconclusive = weak or mixed curves, or effect the other way; inactive = no such curve, though single readings can be large or run the other way.
% is set by controls: 0 for no effect and ±100 for the full control effect.

Chain of Bile acid receptor (Homo sapiens) (Q96RI1 whole entry, looked up): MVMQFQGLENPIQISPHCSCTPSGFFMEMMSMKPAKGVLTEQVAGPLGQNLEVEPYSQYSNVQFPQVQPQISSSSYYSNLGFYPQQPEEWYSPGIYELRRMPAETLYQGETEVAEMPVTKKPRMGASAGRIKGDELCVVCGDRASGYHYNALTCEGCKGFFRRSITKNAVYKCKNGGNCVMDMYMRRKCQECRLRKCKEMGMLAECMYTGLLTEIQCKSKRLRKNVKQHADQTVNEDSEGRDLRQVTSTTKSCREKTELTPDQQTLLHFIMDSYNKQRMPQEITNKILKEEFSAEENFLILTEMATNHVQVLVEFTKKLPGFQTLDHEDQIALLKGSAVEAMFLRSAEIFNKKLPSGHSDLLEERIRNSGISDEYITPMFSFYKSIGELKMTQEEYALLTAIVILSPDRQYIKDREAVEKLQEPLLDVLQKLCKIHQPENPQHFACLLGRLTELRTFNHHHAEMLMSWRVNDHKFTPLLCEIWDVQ

One experiment addresses Bile acid receptor (Homo sapiens) (UniProt Q96RI1). Put plainly: qHTS assay to identify small molecule agonists of the farnesoid-X-receptor (FXR) signaling pathway (AID 743220; active = well fitted activation curve with a large enough effect in the signal ratio in the repeat runs, not every such curve was filed as active; the % refers to the signal ratio). Conditions: HEK293T FXR-UAS-bla, beta-lactamase FRET ratio, 16 h; series mostly up to 62.6 µM. The gist of the method: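 Beta-lactamase reporter under UAS control in GeneBLAzer FXR HEK 293T cells (5000/well) measured with LiveBLAzer FRET substrate after 2 h at room temperature. Compound exposure lasted 16 h at 37C.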
With `CCCCCCCCCCCBr`, the outcome was inactive.

On to `O=C(O)P(=O)(O)O`, for which the outcome was inactive. In the case of `CCCCCCCCCCCCCCCC/C=C/C1CC(=O)OC1=O` (stereo not drawn), the outcome was inactive. The same measure, in the same setting: with `COC(=O)c1cc(Cl)c(NC(C)=O)cc1OC` the entry was “inactive”; with `CCN(CC)CC(=O)Oc1ccc(NC(C)=O)cc1`, “inactive”; with `O=P(O)(O)C(O)(Cc1cccnc1)P(=O)(O)O`, “inactive”.

As to `COC(=O)N/N=C/c1c[n+]([O-])c2ccccc2[n+]1[O-]`, the result was inactive. For the compound `CC(=O)SCC(CC(=O)c1ccc(C)cc1)C(=O)O` (stereo not drawn), the outcome was inactive. For `C/C(=N\O)c1ccc(OCC(=O)N2CCCCC2)cc1`, the result was inactive.

In the case of `C=C(C)C(=O)OCCOC1CC2CC1C1C=CCC21` (stereo not drawn), the result was inactive. On to `O=C(CCBr)N1CCN(C(=O)CCBr)CC1`, for which the result was inactive. As to `CCCCCCCCC1CO1` (stereo not drawn), the result was inactive. As to `C/C=C(\C)C=O`, the outcome was inactive. Same read-out and setting: to `CCOCCOCCOC(C)=O` belongs “inactive”.

As for `CN1CCN(C(=O)C2CCCCC2)CC1`, the result was inactive. As to `CCCCC(O)/C=C(C)/C=C/C=C/C(=O)N1CCCC1=O` (stereo not drawn), the outcome was inactive. As for `CCCCCCCCCCCCCCCC(=O)OC`, the result was inactive.

Turning to `COC(=O)c1ccc(C(=O)O)cc1`, the result was inactive. On the same count and under the same terms, to `Cc1cc(C)c(C)c(C)c1` belongs “inactive”.

With `CC1(C)C(=O)C(C)(C)C1=O`, the result was inactive. Consider `CC(C)(C)OC(=O)c1ccccc1C(=O)O`, for which the result was inactive. Turning to `CC(=O)c1ccc(O)c(C(N)=O)c1`, the outcome was inactive. In the case of `Cc1ccccc1C#N`, the outcome was inactive. The same measure, in the same setting: to `O=C(O)Cc1c(Cl)ccc(Cl)c1Cl` belongs “inactive”. With `C[C@H]1COc2c(C3(N)CC3)c(F)cc3c(=O)c(C(=O)O)cn1c23`, the result was inactive. For `Cc1ccccc1OCC(=O)O`, the result was inactive. As for `C[C@@H]1CC[C@@]2(OC1)O[C@H]1C[C@H]3[C@@H]4CC[C@H]5C[C@@H](O)CC[C@]5(C)[C@H]4CC(=O)[C@]3(C)[C@H]1[C@@H]2C`, the activation was 2.31% [at 5.95 µM]. Turning to `O=C(O)/C=C(\CC(=O)O)C(=O)O`, the result was inactive. In the case of `CC(C)C(=O)Nc1cccc(C2CN3CCSC3=N2)c1` (stereo not drawn), the result was inactive. As to `COC(=O)c1ccc(NC(C)=O)cc1OC`, the result was inactive. `CN(C)c1cc(NC(=O)CNC(C)(C)C)c(O)c2c1C[C@H]1C[C@H]3[C@H](N(C)C)C(=O)C(C(N)=O)=C(O)[C@@]3(O)C(=O)C1=C2O`: the result was inactive. `OCCC(F)(F)C(F)(F)C(F)(F)C(F)(F)C(F)(F)C(F)(F)F`: the outcome was inactive. On the same count and under the same terms, with `CCCCc1ccc(Cl)cc1` the entry was “inactive”; with `CC(=O)SC[C@@H](C)C(=O)N1CCC[C@H]1C(=O)N[C@@H](Cc1ccccc1)C(=O)O`, “inactive”. For the compound `CC1(C)CC(N)CC(C)(C)N1`, the outcome was inactive.

Tested on in another experiment: not listed separately
Put plainly: qHTS assay to identify small molecule antagonists of the farnesoid-X-receptor (FXR) signaling pathway - cell viability counter screen (AID 743221). Note: nearly all actives have a fitted effect of over 50% in size. As to conditions: FXR-bla HEK293T viability, CellTiter-Glo luminescence, 16 h; series mostly up to 62.6 µM. The method, boiled down: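 In GeneBLAzer FXR-UAS-bla HEK 293T cells stimulated with 50 uM chenodeoxycholic acid (final), compounds acted for 16 h at 37 C. Viability was assessed afterwards by CellTiter-Glo luminescence.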
(In general: qHTS replaces the single test concentration by a dilution series.)
With `CCCCCCCCCCCBr`, the compound was called inactive. Turning to `O=C(O)P(=O)(O)O`, the compound was classed as inactive. Regarding `CCCCCCCCCCCCCCCC/C=C/C1CC(=O)OC1=O` (stereo not drawn), the compound was called inactive.

For the compound `COC(=O)c1cc(Cl)c(NC(C)=O)cc1OC`, the call was inactive. As to `CCN(CC)CC(=O)Oc1ccc(NC(C)=O)cc1`, the call was inactive.

As to `O=P(O)(O)C(O)(Cc1cccnc1)P(=O)(O)O`, the compound was classed as inactive. As to `COC(=O)N/N=C/c1c[n+]([O-])c2ccccc2[n+]1[O-]`, the compound was called inactive. On to `CC(=O)SCC(CC(=O)c1ccc(C)cc1)C(=O)O` (stereo not drawn), for which the call was inactive. For the compound `C/C(=N\O)c1ccc(OCC(=O)N2CCCCC2)cc1`, the outcome was inactive. Consider `C=C(C)C(=O)OCCOC1CC2CC1C1C=CCC21` (stereo not drawn), for which the outcome was inactive.

In the case of `O=C(CCBr)N1CCN(C(=O)CCBr)CC1`, the result was inactive. Turning to `CCCCCCCCC1CO1` (stereo not drawn), the outcome was inactive.

`O=C(O)CCC(=O)Nc1ccc(S(=O)(=O)Nc2nccs2)cc1`: the compound was classed as inactive. The same measure, in the same setting: with `C/C=C(\C)C=O` the entry was “inactive”; with `CCOCCOCCOC(C)=O`, “inactive”.

With `CN1CCN(C(=O)C2CCCCC2)CC1`, the compound was called inactive. Regarding `CCN(CC)CC`, the compound was classed as inactive. Take `CCN1CCN(C(=O)N[C@@H](C(=O)N[C@@H]2C(=O)N3[C@@H]2SC(C)(C)[C@H]3C(=O)O)c2ccccc2)C(=O)C1=O`: the call was inactive. For `CCCCC(O)/C=C(C)/C=C/C=C/C(=O)N1CCCC1=O` (stereo not drawn), the call was inactive. With `CCCCCCCCCCCCCCCC(=O)OC`, the outcome was inactive. As for `COC(=O)c1ccc(C(=O)O)cc1`, the compound was called inactive. As for `Cc1cc(C)c(C)c(C)c1`, the call was inactive.

As to `CC1(C)C(=O)C(C)(C)C1=O`, the compound was called inactive. On to `CC(C)(C)OC(=O)c1ccccc1C(=O)O`, for which the call was inactive. Take `CC(=O)c1ccc(O)c(C(N)=O)c1`: the call was inactive. For the compound `Cc1ccccc1C#N`, the compound was called inactive.

Take `O=C(O)Cc1c(Cl)ccc(Cl)c1Cl`: the result was inactive. On to `C[C@H]1COc2c(C3(N)CC3)c(F)cc3c(=O)c(C(=O)O)cn1c23`, for which the outcome was inactive. Take `Cc1ccccc1OCC(=O)O`: the compound was classed as inactive. As for `C[C@@H]1CC[C@@]2(OC1)O[C@H]1C[C@H]3[C@@H]4CC[C@H]5C[C@@H](O)CC[C@]5(C)[C@H]4CC(=O)[C@]3(C)[C@H]1[C@@H]2C`, the activity change, negative = cytotoxicity was 4.76% [at 5.95 µM]. With `O=C(O)/C=C(\CC(=O)O)C(=O)O`, the result was inactive. `CC(C)C(=O)Nc1cccc(C2CN3CCSC3=N2)c1` (stereo not drawn): the outcome was inactive.

`COC(=O)c1ccc(NC(C)=O)cc1OC`: the result was inactive. For `CN(C)c1cc(NC(=O)CNC(C)(C)C)c(O)c2c1C[C@H]1C[C@H]3[C@H](N(C)C)C(=O)C(C(N)=O)=C(O)[C@@]3(O)C(=O)C1=C2O`, the compound was classed as inactive. On the same count and under the same terms, with `OCCC(F)(F)C(F)(F)C(F)(F)C(F)(F)C(F)(F)C(F)(F)F` the entry was “inactive”; with `CCCCc1ccc(Cl)cc1`, “inactive”. Same read-out and setting: with `CC(=O)SC[C@@H](C)C(=O)N1CCC[C@H]1C(=O)N[C@@H](Cc1ccccc1)C(=O)O` the entry was “inactive”. Turning to `CC1(C)CC(N)CC(C)(C)N1`, the compound was called inactive.
